Test results as given in PubChem BioAssay (Tox21).
Results filed as inconclusive are left out. Values without a mark were called inactive. Activity calls are given as the source filed them. Calls follow the shape of the dose curve; as a rule, active = well fitted inhibition curve with a large enough effect in the repeat runs; inconclusive = weak or mixed curves; inactive = no such curve, though single readings can be large or run the other way.

The compounds below were run against Cytochrome P450 3A4 (Homo sapiens) (UniProt P08684) (assay: Cytochrome P450 Family 3 Subfamily A Member 4 (CYP3A4) small molecule antagonists: luciferase reporter qHTS assay (AID 1671201; also: nearly all actives have a fitted effect of over 50% in size)). Details: P450-Glo CYP3A4 enzyme, luciferin luminescence, 1 h; series mostly up to 115 µM; activity change, negative = inhibition: at the top concentration.
Sequence of Cytochrome P450 3A4 (Homo sapiens) (P08684 whole entry, looked up): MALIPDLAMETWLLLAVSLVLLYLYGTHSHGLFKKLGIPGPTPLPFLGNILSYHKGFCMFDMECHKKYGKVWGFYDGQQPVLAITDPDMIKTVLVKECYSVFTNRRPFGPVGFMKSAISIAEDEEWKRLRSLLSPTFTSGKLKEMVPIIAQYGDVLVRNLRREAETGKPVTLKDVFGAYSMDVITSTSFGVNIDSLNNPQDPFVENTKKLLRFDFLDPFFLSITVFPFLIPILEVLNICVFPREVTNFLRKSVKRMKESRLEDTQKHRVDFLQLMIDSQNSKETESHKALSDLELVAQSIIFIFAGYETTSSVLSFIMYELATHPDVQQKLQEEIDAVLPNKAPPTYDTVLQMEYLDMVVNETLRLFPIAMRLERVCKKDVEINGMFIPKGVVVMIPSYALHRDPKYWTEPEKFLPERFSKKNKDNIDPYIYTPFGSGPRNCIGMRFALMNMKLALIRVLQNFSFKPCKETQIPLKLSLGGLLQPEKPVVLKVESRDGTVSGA
Procedure, shortened: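 Room-temperature assay throughout: 10 min compound–enzyme/substrate preincubation, 1 h reaction after NADPH regeneration solution, 20 min detection. Luciferin formed from proluciferin substrate is quantified by luminescence.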
% is scaled to controls: 0 for no effect and ±100 for the full control effect; potency is read from the fitted curve at half-maximal effect.

Compound | activity change, negative = inhibition | Potency
CCOC(=O)Cc1cccc2ccccc12 | 44.7% | 
CCCCC | -13.6% | 
CCO[Si](CCCCl)(OCC)OCC |  | 3.53 µM (active)
CCCCCCCCCCO[C@@H]1O[C@H](CO)[C@@H](O)[C@H](O)[C@H]1O | -19.5% | 
CC(=O)c1cccc([N+](=O)[O-])c1 | 7.31% | 
CC(=O)OC[C@H]1O[C@@H](n2ncc(=O)[nH]c2=O)[C@H](OC(C)=O)[C@@H]1OC(C)=O | 6.39% [at 52.9 µM] | 
CCCCC(CC)COC(=O)CCCCCCCCC(=O)OCC(CC)CCCC (stereo not drawn) | -2.51% | 
CC1OC(=O)C(C)OC1=O (stereo not drawn) | 8.6% | 
